Measurements published in publication PMC7862700, “An all-to-all approach to the identification of sequence-specific readers for epigenetic DNA modifications on cytosine”.

Assays:
Experiment in all cases: DAPPL (digital affinity profiling via proximity ligation, sequencing); 10 mM Tris-HCl pH 7.5, 50 mM NaCl, 1 mM DTT, 4% glycerol, room temperature, 30 min; GST-TFs on glutathione beads, 16-mer random dsDNA library, 0.1% formaldehyde crosslink after washing; high values mean tight binding
Settings in all cases: protein: recombinant; tags: N-terminal GST; dsDNA, one strand shown
FLI1 = target: T1, FLI1 (Homo sapiens, UniProt Q01543 1-452)
T1 sequence: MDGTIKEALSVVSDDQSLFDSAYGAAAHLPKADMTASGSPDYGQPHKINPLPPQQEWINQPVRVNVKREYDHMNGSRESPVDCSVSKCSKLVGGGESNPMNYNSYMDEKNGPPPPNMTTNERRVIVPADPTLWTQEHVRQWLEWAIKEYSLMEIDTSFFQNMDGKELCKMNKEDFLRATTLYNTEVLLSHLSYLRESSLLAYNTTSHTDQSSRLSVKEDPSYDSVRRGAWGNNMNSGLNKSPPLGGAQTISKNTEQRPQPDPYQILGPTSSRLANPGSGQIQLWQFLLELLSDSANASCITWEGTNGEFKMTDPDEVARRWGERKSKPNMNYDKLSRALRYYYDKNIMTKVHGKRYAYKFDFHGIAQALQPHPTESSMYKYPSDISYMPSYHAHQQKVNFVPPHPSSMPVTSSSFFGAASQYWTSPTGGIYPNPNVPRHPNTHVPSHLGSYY
In short: (§1)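 Human transcription factors fused to GST were expressed in yeast, captured on glutathione beads, given DNA barcodes and pooled with a GST-only negative control. Pools were incubated with 200 nmole of a 16-mer random double-stranded DNA library in Tris/NaCl/DTT/glycerol buffer at room temperature for 30 min. They were then washed, crosslinked with 0.1% formaldehyde, proximity-ligated (BsaI/T4 ligase, 1 h, 37 °C), PCR-amplified and sequenced on an Illumina NextSeq500. Binding signal is each 6-mer's read frequency for a factor divided by its frequency for the GST control.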

GABPA = target: T2, GABPA (Homo sapiens, UniProt Q06546 1-454)
T2 sequence: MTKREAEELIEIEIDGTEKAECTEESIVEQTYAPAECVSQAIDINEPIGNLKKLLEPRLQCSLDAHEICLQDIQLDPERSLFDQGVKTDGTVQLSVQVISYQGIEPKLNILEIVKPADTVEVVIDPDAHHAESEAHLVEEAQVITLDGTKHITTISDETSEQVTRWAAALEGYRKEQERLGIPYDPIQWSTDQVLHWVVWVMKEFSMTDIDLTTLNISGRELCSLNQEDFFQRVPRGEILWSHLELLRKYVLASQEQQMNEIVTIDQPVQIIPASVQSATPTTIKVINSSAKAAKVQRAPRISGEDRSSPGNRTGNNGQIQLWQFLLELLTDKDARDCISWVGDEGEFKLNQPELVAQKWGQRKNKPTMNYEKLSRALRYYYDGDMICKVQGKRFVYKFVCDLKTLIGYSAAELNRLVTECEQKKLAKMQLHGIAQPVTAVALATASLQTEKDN
In short: as §1

EHF = target: T3, EHF (Homo sapiens, UniProt Q9NZC4 1-300)
T3 sequence: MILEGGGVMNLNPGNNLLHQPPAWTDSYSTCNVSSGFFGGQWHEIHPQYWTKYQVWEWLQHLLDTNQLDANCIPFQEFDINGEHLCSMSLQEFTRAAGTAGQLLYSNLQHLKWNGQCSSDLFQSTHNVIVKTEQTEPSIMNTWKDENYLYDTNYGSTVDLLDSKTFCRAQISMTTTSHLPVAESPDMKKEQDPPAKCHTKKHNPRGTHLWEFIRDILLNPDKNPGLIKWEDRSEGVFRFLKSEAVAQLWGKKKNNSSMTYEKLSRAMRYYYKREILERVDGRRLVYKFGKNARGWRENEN
In short: as §1

ETV2 = target: T4, ETV2 (Homo sapiens, UniProt O00321 1-342)
T4 sequence: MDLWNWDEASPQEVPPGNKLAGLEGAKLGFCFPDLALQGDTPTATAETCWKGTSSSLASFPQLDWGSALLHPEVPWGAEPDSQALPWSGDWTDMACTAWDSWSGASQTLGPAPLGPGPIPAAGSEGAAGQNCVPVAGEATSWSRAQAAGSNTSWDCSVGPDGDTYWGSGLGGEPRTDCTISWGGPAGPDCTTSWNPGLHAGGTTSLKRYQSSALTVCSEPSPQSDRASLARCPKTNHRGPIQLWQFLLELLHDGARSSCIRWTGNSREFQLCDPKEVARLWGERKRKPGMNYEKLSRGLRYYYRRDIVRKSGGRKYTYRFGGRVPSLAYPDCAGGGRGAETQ
In short: as §1

ELF3 = target: T5, ELF3 (Homo sapiens, UniProt P78545 1-371)
T5 sequence: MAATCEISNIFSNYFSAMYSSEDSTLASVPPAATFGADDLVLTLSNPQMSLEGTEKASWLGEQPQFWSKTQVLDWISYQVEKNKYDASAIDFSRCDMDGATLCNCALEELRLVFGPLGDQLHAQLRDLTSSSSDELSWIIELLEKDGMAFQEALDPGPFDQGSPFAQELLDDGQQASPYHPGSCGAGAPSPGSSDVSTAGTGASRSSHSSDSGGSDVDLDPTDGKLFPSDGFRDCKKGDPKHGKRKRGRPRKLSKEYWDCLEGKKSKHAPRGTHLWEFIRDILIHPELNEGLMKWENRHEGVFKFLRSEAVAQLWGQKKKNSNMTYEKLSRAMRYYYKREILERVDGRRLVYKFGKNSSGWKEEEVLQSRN
In short: as §1

ETV7 = target: T6, ETV7 (Homo sapiens, UniProt Q9Y603 1-341)
T6 sequence: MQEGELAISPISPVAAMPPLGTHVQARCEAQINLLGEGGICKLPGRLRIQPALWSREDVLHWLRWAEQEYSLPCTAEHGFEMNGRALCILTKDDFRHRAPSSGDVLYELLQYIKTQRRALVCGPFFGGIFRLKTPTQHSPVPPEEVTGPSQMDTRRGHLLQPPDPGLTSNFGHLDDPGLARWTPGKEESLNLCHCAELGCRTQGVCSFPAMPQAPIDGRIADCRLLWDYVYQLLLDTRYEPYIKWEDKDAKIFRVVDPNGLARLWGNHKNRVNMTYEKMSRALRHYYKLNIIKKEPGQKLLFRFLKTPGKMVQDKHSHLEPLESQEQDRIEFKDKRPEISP
In short: as §1

ETV6 = ETV6 (Homo sapiens, UniProt P41212 1-452)
Sequence of ETV6 (P41212 whole entry): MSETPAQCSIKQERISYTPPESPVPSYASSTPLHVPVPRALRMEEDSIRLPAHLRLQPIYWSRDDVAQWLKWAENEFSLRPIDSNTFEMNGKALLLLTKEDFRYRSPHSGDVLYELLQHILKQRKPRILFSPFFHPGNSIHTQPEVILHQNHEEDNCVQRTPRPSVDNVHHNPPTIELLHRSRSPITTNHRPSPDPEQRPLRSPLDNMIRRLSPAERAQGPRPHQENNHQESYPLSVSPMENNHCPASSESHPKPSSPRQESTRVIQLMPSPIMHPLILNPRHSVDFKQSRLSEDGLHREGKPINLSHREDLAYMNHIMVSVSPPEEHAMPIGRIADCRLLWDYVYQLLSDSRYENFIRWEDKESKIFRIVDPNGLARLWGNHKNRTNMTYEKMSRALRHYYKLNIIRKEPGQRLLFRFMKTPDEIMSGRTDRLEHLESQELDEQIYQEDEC
In short: as §1

SPIC = target: T7, SPIC (Homo sapiens, UniProt Q8N5J4 1-248)
T7 sequence: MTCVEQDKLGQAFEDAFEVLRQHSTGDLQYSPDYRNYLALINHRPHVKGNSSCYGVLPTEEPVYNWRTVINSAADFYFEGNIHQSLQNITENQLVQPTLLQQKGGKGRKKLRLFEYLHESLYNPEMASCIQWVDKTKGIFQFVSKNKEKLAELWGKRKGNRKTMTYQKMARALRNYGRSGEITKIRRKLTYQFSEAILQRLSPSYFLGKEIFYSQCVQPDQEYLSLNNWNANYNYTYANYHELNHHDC
In short: as §1

ELF4 = ELF4 (Homo sapiens, UniProt Q99607 1-663)
Sequence of ELF4 (Q99607 whole entry): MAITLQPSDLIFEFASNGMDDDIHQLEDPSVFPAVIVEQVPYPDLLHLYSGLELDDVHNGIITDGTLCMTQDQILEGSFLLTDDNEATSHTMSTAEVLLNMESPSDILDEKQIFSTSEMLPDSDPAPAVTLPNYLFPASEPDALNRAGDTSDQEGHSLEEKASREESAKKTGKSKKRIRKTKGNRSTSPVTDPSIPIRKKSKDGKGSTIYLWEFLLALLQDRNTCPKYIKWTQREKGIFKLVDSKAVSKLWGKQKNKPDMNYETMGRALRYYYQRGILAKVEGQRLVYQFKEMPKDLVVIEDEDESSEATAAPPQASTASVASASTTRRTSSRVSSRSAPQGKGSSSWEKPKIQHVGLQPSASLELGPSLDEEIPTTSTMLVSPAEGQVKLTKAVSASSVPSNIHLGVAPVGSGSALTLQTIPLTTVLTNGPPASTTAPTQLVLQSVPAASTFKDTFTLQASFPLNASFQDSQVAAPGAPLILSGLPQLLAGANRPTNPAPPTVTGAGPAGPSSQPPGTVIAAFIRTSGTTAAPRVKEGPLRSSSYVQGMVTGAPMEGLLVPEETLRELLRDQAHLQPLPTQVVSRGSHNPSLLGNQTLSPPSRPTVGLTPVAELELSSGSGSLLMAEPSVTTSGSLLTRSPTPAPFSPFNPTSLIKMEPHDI
In short: as §1

ELK4 = target: T8, ELK4 (Homo sapiens, UniProt P28324-2 1-405)
T8 sequence: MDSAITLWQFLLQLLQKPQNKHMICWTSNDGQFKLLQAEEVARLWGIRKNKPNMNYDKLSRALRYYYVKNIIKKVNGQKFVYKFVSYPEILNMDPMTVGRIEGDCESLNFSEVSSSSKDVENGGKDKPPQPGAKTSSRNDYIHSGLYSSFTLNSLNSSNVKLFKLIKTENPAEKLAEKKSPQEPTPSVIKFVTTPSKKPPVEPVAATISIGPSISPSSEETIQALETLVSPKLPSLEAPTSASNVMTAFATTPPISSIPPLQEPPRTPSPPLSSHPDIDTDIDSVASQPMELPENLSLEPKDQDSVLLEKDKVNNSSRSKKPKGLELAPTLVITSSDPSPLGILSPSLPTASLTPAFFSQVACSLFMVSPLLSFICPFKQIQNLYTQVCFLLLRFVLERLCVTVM
In short: as §1

ETV1 = ETV1 (Homo sapiens, UniProt P50549 1-477)
Sequence of ETV1 (P50549 whole entry): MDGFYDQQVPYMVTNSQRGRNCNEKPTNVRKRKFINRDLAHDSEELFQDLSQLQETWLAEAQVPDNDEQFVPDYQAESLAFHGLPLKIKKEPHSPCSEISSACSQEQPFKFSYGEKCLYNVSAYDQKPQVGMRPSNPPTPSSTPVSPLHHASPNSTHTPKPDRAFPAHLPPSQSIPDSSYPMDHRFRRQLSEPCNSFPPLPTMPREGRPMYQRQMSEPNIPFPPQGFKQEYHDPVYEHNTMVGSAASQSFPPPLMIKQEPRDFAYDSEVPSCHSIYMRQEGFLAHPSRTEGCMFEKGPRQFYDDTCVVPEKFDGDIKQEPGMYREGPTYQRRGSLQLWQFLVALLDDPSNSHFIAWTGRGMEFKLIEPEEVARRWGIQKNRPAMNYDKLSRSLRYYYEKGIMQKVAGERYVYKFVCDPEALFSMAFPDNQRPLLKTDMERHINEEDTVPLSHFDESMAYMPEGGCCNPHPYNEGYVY
In short: as §1

ERF = target: T9, ERF (Homo sapiens, UniProt P50548 1-548)
T9 sequence: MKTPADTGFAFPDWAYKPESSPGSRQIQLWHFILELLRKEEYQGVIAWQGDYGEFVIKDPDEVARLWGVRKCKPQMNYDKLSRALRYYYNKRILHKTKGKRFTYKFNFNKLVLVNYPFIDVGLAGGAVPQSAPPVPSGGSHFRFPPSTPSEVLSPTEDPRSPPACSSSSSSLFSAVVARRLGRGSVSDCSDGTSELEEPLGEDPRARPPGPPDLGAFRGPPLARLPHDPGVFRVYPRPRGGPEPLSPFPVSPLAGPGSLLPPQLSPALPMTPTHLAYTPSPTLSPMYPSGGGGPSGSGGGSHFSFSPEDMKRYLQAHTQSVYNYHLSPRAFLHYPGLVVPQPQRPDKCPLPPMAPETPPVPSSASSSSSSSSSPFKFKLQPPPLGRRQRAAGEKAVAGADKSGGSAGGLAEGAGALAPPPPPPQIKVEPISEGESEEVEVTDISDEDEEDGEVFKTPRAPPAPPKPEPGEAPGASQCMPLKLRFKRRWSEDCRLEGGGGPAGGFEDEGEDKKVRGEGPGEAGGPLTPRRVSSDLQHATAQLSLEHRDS
In short: as §1

ETV3L = target: T10, ETV3L (Homo sapiens, UniProt Q6ZN32 1-361)
T10 sequence: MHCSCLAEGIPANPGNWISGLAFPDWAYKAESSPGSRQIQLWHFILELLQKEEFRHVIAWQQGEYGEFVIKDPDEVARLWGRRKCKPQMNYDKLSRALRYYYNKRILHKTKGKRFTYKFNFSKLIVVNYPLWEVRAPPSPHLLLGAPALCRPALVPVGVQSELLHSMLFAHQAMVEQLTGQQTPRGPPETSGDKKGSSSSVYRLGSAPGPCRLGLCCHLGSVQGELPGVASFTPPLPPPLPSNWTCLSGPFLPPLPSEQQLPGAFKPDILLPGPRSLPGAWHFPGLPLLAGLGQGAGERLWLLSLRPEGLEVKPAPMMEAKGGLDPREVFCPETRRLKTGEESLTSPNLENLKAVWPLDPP
In short: as §1

ETV3 = target: T11, ETV3 (Homo sapiens, UniProt P41162-2 1-143)
T11 sequence: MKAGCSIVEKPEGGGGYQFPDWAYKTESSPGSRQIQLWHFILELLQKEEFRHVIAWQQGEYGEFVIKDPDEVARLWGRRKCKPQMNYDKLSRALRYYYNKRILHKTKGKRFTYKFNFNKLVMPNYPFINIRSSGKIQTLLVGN
In short: as §1

**Q.** Which results are given for TTGGAA?
**A.** binding signal (FLI1): 1.01 fold enrichment (6-mer frequency, TF over GST control); binding signal (GABPA): 1.03 fold enrichment (6-mer frequency, TF over GST control); binding signal (EHF): 1.04 fold enrichment (6-mer frequency, TF over GST control); binding signal (ETV2): 1.02 fold enrichment (6-mer frequency, TF over GST control); binding signal (ELF3): 1.06 fold enrichment (6-mer frequency, TF over GST control); binding signal (ETV7): 1 fold enrichment (6-mer frequency, TF over GST control); binding signal (ETV6): 1.03 fold enrichment (6-mer frequency, TF over GST control)

**Q.** What does the source list for GCTAGG?
**A.** binding signal (FLI1): 1.01 fold enrichment (6-mer frequency, TF over GST control); binding signal (EHF): 1.12 fold enrichment (6-mer frequency, TF over GST control); binding signal (SPIC): 1.03 fold enrichment (6-mer frequency, TF over GST control); binding signal (ELF4): 1.06 fold enrichment (6-mer frequency, TF over GST control); binding signal (ELK4): 1.08 fold enrichment (6-mer frequency, TF over GST control); binding signal (ELF3): 1.14 fold enrichment (6-mer frequency, TF over GST control); binding signal (ETV1): 1 fold enrichment (6-mer frequency, TF over GST control); binding signal (ERF): 1.01 fold enrichment (6-mer frequency, TF over GST control); binding signal (ETV3L): 1.06 fold enrichment (6-mer frequency, TF over GST control); binding signal (ETV3): 1.03 fold enrichment (6-mer frequency, TF over GST control); binding signal (ETV6): 1.07 fold enrichment (6-mer frequency, TF over GST control)
